This is part of a sample that, as a whole, favours compounds with a hit. Of some 83,000 tested, about 20% had one in any assay.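 96-well plates, one dose, 48 hours. Percent growth reported; active if below 10.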 Values without a mark were called inactive. Active and inactive are the calls of the source.
What was measured:
Test in all cases: NCI-60 one-dose screen, 48 h (100 = growth as untreated, 0 = no growth, -100 = all killed)
Conditions in all cases: 10 µM unless noted
SK-MEL-2 melanoma = tested on: SK-MEL-2 melanoma
EKVX NSCLC = tested on: EKVX NSCLC
SN12C renal = tested on: SN12C renal
UO-31 renal = tested on: UO-31 renal
TK-10 renal = tested on: TK-10 renal
ACHN renal = tested on: ACHN renal
CAKI-1 renal = tested on: CAKI-1 renal
A498 renal = tested on: A498 renal
CCRF-CEM leukemia = tested on: CCRF-CEM leukemia
MOLT-4 leukemia = tested on: MOLT-4 leukemia
SR leukemia = tested on: SR leukemia
RPMI-8226 leukemia = tested on: RPMI-8226 leukemia
OVCAR-8 ovarian = tested on: OVCAR-8 ovarian
OVCAR-5 ovarian = tested on: OVCAR-5 ovarian
OVCAR-4 ovarian = tested on: OVCAR-4 ovarian
SK-OV-3 ovarian = tested on: SK-OV-3 ovarian
IGROV1 ovarian = tested on: IGROV1 ovarian
OVCAR-3 ovarian = tested on: OVCAR-3 ovarian
HS 578T breast = tested on: HS 578T breast
NCI/ADR-RES ovarian = tested on: NCI/ADR-RES ovarian

Row | Compound | growth (SK-MEL-2 melanoma) | growth (EKVX NSCLC) | growth (SN12C renal) | growth (UO-31 renal) | growth (TK-10 renal) | growth (ACHN renal) | growth (CAKI-1 renal) | growth (A498 renal) | growth (CCRF-CEM leukemia) | growth (MOLT-4 leukemia) | growth (SR leukemia) | growth (RPMI-8226 leukemia) | growth (OVCAR-8 ovarian) | growth (OVCAR-5 ovarian) | growth (OVCAR-4 ovarian) | growth (SK-OV-3 ovarian) | growth (IGROV1 ovarian) | growth (OVCAR-3 ovarian) | growth (HS 578T breast) | growth (NCI/ADR-RES ovarian)
1 | C#CCO[C@H]1CC[C@H](OCC#C)[C@@H]2[C@H]1[C@H]1C[C@@H]3[C@@]4(C)CCC[C@@](C)(C(=O)OC)[C@@H]4CC[C@@]23C=C1C(C)C | 85% | 74.4% | 86.3% | 50.5% | 93.7% | 92.6% | 59.3% | 108% | -52.9% (active) | 56.2% | 20.5% | 11.7% | 82% | 92.1% | 99.3% | 88.6% | 0.137% (active) | 75.4% | 114% | 71.4%
2 | COc1cc(NCC(O)CN(CC(C)C)CC(C)C)c2ncccc2c1 (stereo not given) | 100% | 93.2% | 84.6% | 88.6% | 113% | 87.6% | 99.2% | 70% | 57.8% | 74.9% | 50.6% | 37.6% | 63.3% | 101% | 19.5% | 87.4% | 74.3% | 47.4% | 84.7% | 92.4%
3 | COc1ccc(-c2nc3c(c(-c4ccc(Cl)cc4)nn3-c3ccccc3)c(-c3ccc(O)cc3)c2C#N)cc1 | 62.4% | 49.6% | -26.7% (active) | 36.8% | 93.7% | 50.7% | 40.1% | 61.4% | 12.6% | 14.4% | -29.9% (active) | -33% (active) | 61.3% | 78.9% | 47.5% | 84.5% | 72.4% | 34.1% | 24.6% | 54.6%
4 | COc1cc(C2C(C#N)=C(N)Oc3cc4c(cc32)OCO4)cc2c1OCO2 (stereo not given) | 56.6% | 55.7% | 35.2% | 46.3% | 72.1% | 35% | 60.8% | 8.65% (active) | 18.2% | 20.3% | 15.3% | 31.4% | 35.1% | 41.3% | 42.3% | -5.36% (active) | 33.3% | -39.7% (active) | 23% | 11.2%
5 | Cc1cc(-c2ccc(N=Nc3c(S(=O)(=O)O)cc4cc(S(=O)(=O)O)cc(O)c4c3O)c(C)c2)ccc1N=Nc1c(S(=O)(=O)O)cc2cc(S(=O)(=O)O)cc(O)c2c1O | 90.6% | 79.6% | 116% | 73.9% | 115% | 101% | 78.1% | 122% | 102% | 127% | 148% | 114% | 99.5% | 99.4% | 103% | 88.9% | 80.6% | 120% | 78.6% | 108%
6 | CN1CCC2(CC1)N=C(SCC(=O)Nc1cnc3ccccc3c1)C(c1ccc(Br)cc1)=N2 | -31.2% (active) | 37.9% | 31.1% | -12.5% (active) | 30.1% | 5.39% (active) | 8.73% (active) | 44.6% | 4.53% (active) | 1.51% (active) | -27% (active) | -7.88% (active) | 19.9% | 67.7% | 65.8% | 54.9% | 16.2% | 35.4% | 24% | 29.6%
7 | O=c1nc(-c2ccccc2)c2cc(-c3ccc(N4CCOCC4)cc3)ccc2[nH]1 | 81.6% | 89.8% | 79.4% | 66% | 68.1% | 71.6% | 74.8% | 88.6% | 77.4% | 71.2% | 71.2% | 51.3% | 82% | 99.5% | 91% | 77.1% | 81.6% | 97.1% | 84% | 95.3%
8 | c1coc(CNc2c3ccccc3nc3ccccc23)c1 | 101% | 62.1% | 53.5% | 39.5% | 88.4% | 26.2% | 41% | 20.1% | 57.2% | 27.2% | 34% | 56.6% | 47.5% | 76.4% | 56.2% | 70.9% | 61.8% | 96.9% | 84% | 44.8%
9 | COc1cnc2c(c1)C(=O)c1c-2n(CCCNC(C)C)c(=O)c2cc(Cl)ccc12 | 70.2% | -32.7% (active) | 17.3% | -81.7% (active) | -89.1% (active) | -100% (active) | 28.8% | -2.79% (active) | -41.1% (active) | -47% (active) | -52.1% (active) | -59% (active) | -41.6% (active) | -56.1% (active) | -77% (active) | -5.05% (active) | -57% (active) | -78.3% (active) | 58.1% | -9.91% (active)
10 | COc1ccccc1-[n+]1cc(-c2ccc(-c3ccccc3)cc2)n2c1CCCCC2 | -27% (active) | 9.1% (active) | 0.949% (active) | 74.7% | 7.69% (active) | 32.5% | 72.6% | 9.77% (active) | 17.2% | 9.4% (active) | 8.54% (active) | -14.7% (active) | 2.74% (active) | 18.4% | 20.2% | -18.1% (active) | 16.6% | 9.07% (active) | 22.1% | 86.9%
11 | CCN(CC)CCCC(C)Nc1c(-c2ccccc2)cnc2cc(Cl)ccc12 (stereo not given) | 35.1% | 83.4% | 74.1% | 50.3% | 59.8% | 93% | 85.8% | 60% | 62.1% | 48.5% | 7.58% (active) | 27.4% | 71.3% | 83.4% | 83% | 89.7% | 36.5% | 82.4% | 70.3% | 79.6%
12 | O=C(/C=C/c1ccc(F)cc1)N1CCN(C(=O)/C=C/c2ccc(C(F)(F)F)cc2)CC1 | 118% | 93.1% | 106% | 89.7% | 105% | 115% | 97.3% | 130% | 103% | 115% | 114% | 124% | 105% | 109% | 116% | 118% | 122% | 113% | 123% | 113%
13 | COc1ccc(C2=NNC(c3ccc(Oc4nc5c(c(=O)n(C)c(=O)n5C)n4C)c(OC)c3)C2)cc1 (stereo not given) | 99.4% | 97.7% | 85.2% | 81.2% | 107% | 93.7% | 102% | 91.9% | 82.8% | 76% | 62.7% | 80.4% | 94.4% | 102% | 98.1% | 117% | 105% | 108% | 89.4% | 87.2%
14 | CC(C)(C)[Si](C)(C)OC1[C@@H](O[Si](C)(C)C(C)(C)C)[C@@H](CNC(=O)NC(=O)NC(=O)CCl)O[C@H]1n1cnc2c(NC(=O)Nc3ccccc3)ncnc21 (stereo not given in full) | 84.9% | 86.3% | 54.6% | -94.9% (active) | 97.2% | -12.9% (active) | 76.2% | 88.7% | -30.4% (active) | 4.05% (active) | -10.7% (active) | 46.8% | 25.1% | 74.1% | 58.1% | 97.3% | -51.8% (active) | -6.77% (active) | 74.3% | 50.4%
15 | CSc1ccc(/C=C2\C=C(CC(=O)NCc3ccc(C(=O)c4ccccc4)cc3)c3cc(F)ccc32)cc1 | -3.62% (active) | 25.5% | 9.57% (active) | 26.6% | 13.8% | 2.09% (active) | 7.79% (active) | -10.5% (active) | 11.5% | 9.47% (active) | 10.3% | 15.2% | 1.81% (active) | 25.2% | 10.9% | -34.4% (active) | 10.3% | -60.1% (active) | 2.68% (active) | -34.6% (active)
